The record followed here is PubChem BioAssay (NCI).

Each structure is given as a SMILES string. Several values for one entry are separate records, joined by “and”; a condition that tells them apart may be missing. Identical values can stand only once. The panel holds about 83,000 compounds, 20% with a hit somewhere; the sample as a whole holds those more often.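 Values shown are percent growth following 48 h exposure of cells in 96-well plates to a single concentration of compound; below 10 was considered active.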 A number with no mark means an inactive call. Activity calls are given as the source filed them.

The assay deals with SK-MEL-28 melanoma. In words: NCI-60 one-dose screen, 48 h (100 = growth as untreated, 0 = no growth, -100 = all killed). The following applies: 10 µM unless noted. The procedure: Growth inhibition of the SK-MEL-28 human tumor cell line is measured as a screen for anti-cancer activity. Cells are grown in 96 well plates and exposed to the test compound for 48 hours. Compounds are tested at a single concentration, which is 10^-5 M for most compounds. The reported endpoint is percent growth (GI% or GIPRCNT), where numbers from 0 - 100% represent growth inhibition, and numbers from -100% - 0 represent cell death. For example, a value of 40 represents 60% growth inhibition. A value of 0 means no net growth occurred over the course of the experiment. A value of -40 indicates 40% of cells at the beginning of the experiment died by the end of the experiment. A value of -100 means all cells are dead at the end of the experiment.
NCI-60 Human Tumor Cell Lines Screen was performed using the standard one-dose NCI protocol, which is described in more detail at https://dtp.cancer.gov/discovery_development/nci-60/default.htm.
Compounds with GIPRCNT values below 10 were considered active. Activity score was based on GIPRCNT using the following formula: […]
Score is 0 for GIPRCNT values of 100 or above, 50 for GIPRCNT values of 0, and 100 for GIPRCNT values of -100.
Consider `CC[C@H](C)[C@H](NC(=O)[C@H]1CCCCN1C)C(=O)N(C)[C@H](C[C@@H](OC(C)=O)c1nc(C(=O)NC23C4C5C2C2C3C4C52C(=O)OC)cs1)C(C)C` (stereo not given in full), for which the growth was 59.1%.
With `CC[C@H](C)[C@H](NC(=O)c1ncccn1)C(=O)N(C)[C@H](C[C@@H](OC(C)=O)c1nc(C(=O)N[C@@H](Cc2ccccc2)C[C@H](C)C(=O)OC)cs1)C(C)C`, the growth was 50.3%.
Then `O=C1CCCCC1CN1CCCCC1` (stereo not given), with 106%; and `O=S(=O)(c1ccc(O)cc1)c1ccccc1O`, with 105%; and `CN1[C@@H](CC(=O)c2ccccc2)CCC[C@H]1CC(=O)c1ccccc1`, with 103%.
Regarding `C[N+]12CCC34C5=CC(=O)C(=O)C=C5[N+]5(C)C(=O)CC6OCC=C(C1)C(CC32)C6C45` (stereo not given), the growth is 108%.
Take `C[N+]1(C)CCCC1c1cccnc1` (stereo not given): the growth is 114%.
As for `C[C@H](O)CCC(=O)c1ccoc1`, the figure is 115%; as for `N#CC(C#N)=C(C#N)C#N`, 105%.
On to `CCC1(NC(=O)c2cc(F)c(F)c(F)c2F)C(=O)NC(=O)N(C(C)C)C1=O` (stereo not given), for which the growth was 53.2%.
For the compound `CN(C)c1ccc(N)cc1`, the growth was 115% and 73.2%.
On to `Oc1ccccc1C=NCCN=Cc1ccccc1O`, for which the growth was 103%.
On to `COC(=O)C1=CO[C@@H](C)[C@@H]2CN3CCc4c([nH]c5cc(OC)ccc45)[C@@H]3C[C@H]12`, for which the growth is 114%.
On to `COc1cc(-c2ccc(N)c(OC)c2)ccc1N`, for which the growth was 111%.
As for `O=S1(=O)OCCO1`, the figure is 100%.
Then `Cc1cc(N(CCCl)CCCl)ccc1/C=N\NC(=O)c1cccnc1`, with 108% and 97.8%; and `Nc1ccc(P(=O)(O)O)cc1`, with 117% and 111%.
For the compound `N#CCC(=O)c1ccccc1`, the growth was 114%.
With `O=C1C=C(N2CC2)c2ccccc2C1=O`, the growth was 111%.
Then `CCOP(=O)(OCC)C(=O)N(CC)CC`, with 115%.
As for `C[C@]12CC[C@H]3[C@@H](CC=C4c5nc(N)sc5CC[C@@]43C)[C@@H]1CC[C@@H]2O`, the figure is 113%; as for `C/C=C(/C)C(=O)O[C@H]1CC[C@@]2(C)[C@@H]3CC[C@H]4[C@]5(O)C[C@H](O)[C@@]6(O)[C@@H](CN7C[C@@H](C)CC[C@H]7[C@@]6(C)O)[C@]5(O)C[C@@]42O[C@@]13O`, 124%.
Regarding `CCC1CCC(=O)O1` (stereo not given), the growth is 104% and 115%.
On to `CC(C)CCC1C(=O)NC(=O)NC1=O`, for which the growth is 101%.
In the case of `O=c1[nH]c(=O)[nH]c(=O)[nH]1`, the growth is 135%.
On to `C[C@]12CCC3[C@@H](C[C@@H]4SC(Nc5ccccc5)=N[C@@]45CC(=O)CC[C@]35C)[C@@H]1CCC2=O` (stereo not given in full), for which the growth was 1.73% (active).
Turning to `C#Cc1cccc(Nc2nc(Cl)nc3cc(NC(=O)CF)ccc23)c1`, the growth is 73.2%.
For the compound `CCCCn1c(=O)c(C(=O)NCc2ccccc2Cl)c(O)c2ccccc21`, the growth was 103%.
With `Cc1cc2c(cc1-c1ccnc(/C=C/C(=O)O)c1)C(C)(C)CCC2(C)C`, the growth was 92.9%.
For the compound `O=P(O)(Nc1ccccc1)Nc1ccccc1`, the growth was 148%.
Regarding `CCOC(=O)c1ccccc1C(=O)OCC`, the growth is 114%.
`COCC1OC2OC3C(COC)OC(OC4C(COC)OC(OC5C(COC)OC(OC6C(COC)OC(OC7C(COC)OC(OC8C(COC)OC(OC1C(O)C2O)C(O)C8O)C(O)C7O)C(O)C6O)C(O)C5O)C(O)C4O)C(O)C3O` (stereo not given) (tested in a mixture with another compound): the growth is 112%.
`C[C@]12CC[C@@H](OC(=O)N(CCCl)N=O)C[C@@H]1CC[C@@H]1[C@@H]2CC[C@]2(C)C(=O)CC[C@@H]12`: the growth is 99.4%.
As for `O=NN1CCCCC1`, the figure is 110%; as for `C(=NC1CCCCC1)=NC1CCCCC1`, 97.2% and 94.9%; as for `CC1=C2[C@H]3OC(=O)[C@@H](C)[C@@H]3CC[C@@]2(C)C=CC1=O`, 122%.
Regarding `NC(=O)Oc1cc(OC(N)=O)cc(N(CCCl)CCCl)c1`, the growth was 82.5%.
For the compound `O=[N+]([O-])c1c(Cl)cc(Cl)c([N+](=O)[O-])c1Cl`, the growth is 100%.
As for `N#CC(C#N)=Cc1cccc(F)c1`, the growth is 111%.
`O=c1[nH]c(=O)n(Cl)c(=O)n1Cl`: the growth is 117% and 122%.
